Bioassay records (PubChem)
KCNH2 WT inh: blocks the wildtype human KCNH2 potassium channel; actives 0.37% (n = 340,000); U2OS, BacMam KCNH2, thallium flux FluxOr; stronger effect = lower value; Q12809; activity change, % at 1.84 µM;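 active = maximum activity change below -70%; inconclusive = maximum activity change between -70% and -50%; inactive = maximum activity change above -50%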
Target sequence (Q12809 whole entry, looked up): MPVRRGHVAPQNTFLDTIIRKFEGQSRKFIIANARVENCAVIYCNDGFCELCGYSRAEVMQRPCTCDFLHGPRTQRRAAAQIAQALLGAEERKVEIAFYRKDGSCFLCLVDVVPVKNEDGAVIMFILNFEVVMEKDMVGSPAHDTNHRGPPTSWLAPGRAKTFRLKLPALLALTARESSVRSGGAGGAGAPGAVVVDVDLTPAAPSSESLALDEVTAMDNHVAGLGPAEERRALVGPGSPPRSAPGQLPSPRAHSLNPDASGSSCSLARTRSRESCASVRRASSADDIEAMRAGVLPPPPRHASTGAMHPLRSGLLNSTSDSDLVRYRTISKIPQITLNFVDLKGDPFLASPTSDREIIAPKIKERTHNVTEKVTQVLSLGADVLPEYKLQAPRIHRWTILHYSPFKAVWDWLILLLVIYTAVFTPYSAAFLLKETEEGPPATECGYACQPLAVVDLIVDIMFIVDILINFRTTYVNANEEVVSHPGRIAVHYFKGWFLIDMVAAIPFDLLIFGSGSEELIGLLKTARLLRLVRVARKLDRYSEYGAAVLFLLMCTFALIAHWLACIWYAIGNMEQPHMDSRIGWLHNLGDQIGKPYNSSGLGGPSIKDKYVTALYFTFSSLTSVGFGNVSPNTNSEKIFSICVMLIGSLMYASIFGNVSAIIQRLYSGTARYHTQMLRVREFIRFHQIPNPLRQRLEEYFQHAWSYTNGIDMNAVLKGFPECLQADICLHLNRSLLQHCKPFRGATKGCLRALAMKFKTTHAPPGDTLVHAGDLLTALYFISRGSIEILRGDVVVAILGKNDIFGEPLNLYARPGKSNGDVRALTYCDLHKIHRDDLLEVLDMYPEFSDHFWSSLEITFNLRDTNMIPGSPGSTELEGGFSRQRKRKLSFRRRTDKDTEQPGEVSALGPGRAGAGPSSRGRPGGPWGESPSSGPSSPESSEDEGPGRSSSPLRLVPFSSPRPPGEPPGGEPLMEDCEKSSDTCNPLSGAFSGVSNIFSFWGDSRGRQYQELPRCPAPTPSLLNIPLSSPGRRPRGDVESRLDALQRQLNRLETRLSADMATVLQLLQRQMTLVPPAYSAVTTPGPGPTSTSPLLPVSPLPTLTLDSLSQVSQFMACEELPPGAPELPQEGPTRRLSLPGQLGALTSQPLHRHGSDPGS
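U2OS cells transduced with wild-type KCNH2 virus are loaded with FluxOr dye for 45 min, and thallium flux is measured in kinetic reads before and after stimulation buffer. Rate constants are normalized to DMSO controls.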
Glioma ERSR ind: ER stress response induction in glioma; U87-MG GRP78 promoter luciferase reporter, 16 h; Potency, µM, hits mostly activators; actives 0.02% (n = 420,000); active = well fitted activation curve with a large enough effect; inconclusive = small, poorly fitted or top-dose-only effect; inactive = no such curve, though single readings can be large or run the other way; note: series mostly up to about 76 µM; nearly all actives have a fitted effect of over 35% in size
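Stably transfected U87-MG glioma cells carrying a GRP78-based luciferase sensor; 16 h compound incubation. Luminescence end-point read 10 min after Bright-Glo addition at room temperature.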
Akt phos inh: inhibitors of Akt phosphorylation | Neuro2A IGF-stimulated pAkt S473 HTRF, 20 min; stronger effect = lower value | activity change, % for hits at 50 µM | actives 0.32% (n = 360,000); in the data active = activity change below about -80%; inconclusive = mostly about -51% to -80%
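Single-point screen (50 µM final compound) in Neuro2A cells stimulated 20 min with 6 nM IGF at 37 deg C. After lysis, Ser473-phosphorylated Akt read by HTRF (ex 330 nm, em 615/665 nm) as the 665/615 ratio.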
gsp agonist: agonists of gsp mutant (McCune-Albright syndrome); Potency, µM (top dose mostly 76.9 µM), actives largely listed as activators; actives 0.13% (n = 340,000); AID 624287; gsp mutant cells, cAMP HTRF, 30 min; active = well fitted activation curve with a large enough effect; inconclusive = small, poorly fitted or top-dose-only effect, or another doubt; inactive = no such curve, though single readings can be large or run the other way; cell line not stated here;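 note: phosphodiesterase inhibitor Ro 20-1724 added with compounds to block cAMP breakdown; nearly all actives have a fitted effect of over 60% in size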
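Cells stably selected in G418 were plated at 2000/well, grown 16-24 hr, then given compounds in DMSO with the PDE inhibitor […] (300 uM solution added) for 30 min at 37C; cAMP was read by HTRF.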
gsp antag: antagonizes gsp, the McCune-Albright syndrome mutation; gsp-mutant cells, cAMP HTRF, 30 min; actives 0.4% (n = 340,000); Potency, µM (titrated, usually from 76.9 µM), hits mostly inhibitors; calls by dose curve; cell line not stated here;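 note: intracellular cAMP measured with PDE inhibitor Ro 20-1724 present during compound exposure; nearly all actives have a fitted effect of over 65% in size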
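Measurement of cellular cAMP by homogeneous time-resolved fluorescence following a 30 min compound exposure at 37C. The PDE inhibitor […] was present throughout; the assay buffer was DPBS with 0.05% BSA and 0.005% Tween 20.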
KCNH2 3.1 inh: KCNH2 3.1 (human) potassium channel inhibition; U2OS KCNH2 3.1, thallium flux FluxOr; stronger effect = lower value; actives 0.95% (n = 340,000); AID 720553; activity change, % (tested at about 1.8 µM);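 active = maximum activity change below -70%; inconclusive = maximum activity change from -70% to -50%; inactive = maximum activity change above -50%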;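 note: thallium influx rate constant from kinetic fluorescence after stimulation buffer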
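We transduce U2OS cells with the mutant 3.1 virus, culture them overnight, load FluxOr with Red40 quencher for 45 min, then add stimulation buffer and read kinetically for 2 min to derive a normalized rate constant.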
Each line names hits and unclear results; the compound was inactive in the other large screens. An excerpt weighted towards active compounds, which were near 1.6% of everything screened.

CCCCNC(C)Cc1ccccc1 (stereo unspecified)	none (no result: gsp agonist)
COc1ccccc1-n1c(O)c(/C=N/NC(=S)Nc2ccccc2)c(=O)[nH]c1=S	KCNH2 3.1 inh -93.4
CCC(=O)O[C@@](Cc1ccccc1)(c1ccccc1)[C@H](C)CN(C)C	none (no result: KCNH2 WT inh, Akt phos inh, gsp agonist, gsp antag, KCNH2 3.1 inh)
CCc1ccc2c(c1)Sc1ccccc1CC2N1CCN(C)CC1 (stereo unspecified)	KCNH2 WT inh inconclusive, gsp agonist inconclusive, KCNH2 3.1 inh -95.8
COc1ccccc1OCCCn1cc(C(=O)C2CC2)c2ccccc21	gsp antag 44.7µM
N#CC(C#N)=NNc1ccc([N+](=O)[O-])cc1	gsp antag 50.1µM
OC(COCc1ccc(Cl)cc1)CN1CC=C(c2ccccc2)CC1 (stereo unspecified)	KCNH2 WT inh inconclusive, KCNH2 3.1 inh -112.3
COC(=O)C1=C(c2ccc(F)cc2OCc2ccccc2)C[C@@H]2CC[C@H]1N2C(=O)NCCOc1ccc(OC)cc1	KCNH2 3.1 inh -86.5
Cc1[nH]c(=S)c(C#N)c2c1CCCC2	gsp agonist 14.1µM
CN(C)c1ccc(/C=C/C=C/c2sc3ccccc3[n+]2C)cc1	gsp antag 28.2µM
OC(CN1CC=C(c2ccccc2)CC1)c1ccccc1 (stereo unspecified)	none
Nc1c2c(nc3ccccc13)CCN(Cc1ccccc1)C2	none
O=C1[O][Sb-]23[O]C(=O)C([O]2)C2[O][Sb-]4([O]C(=O)C([O]4)C1[O]3)[O]C2=O	none (no result: KCNH2 WT inh, Akt phos inh, gsp agonist, gsp antag, KCNH2 3.1 inh)
Cc1ccc(S(=O)(=O)NN)c(C)c1N1CCCC1=O	gsp agonist inconclusive
C[C@]12CCC(=O)C=C1CC[C@@H]1[C@H]3CC[C@](C)(O)[C@@]3(C)CC[C@@H]12	none (no result: KCNH2 WT inh, Akt phos inh, gsp agonist, gsp antag, KCNH2 3.1 inh)
COc1ccc(CC(C)NCCC(c2ccccc2)c2ccccc2)cc1 (stereo unspecified)	KCNH2 WT inh -95.6, KCNH2 3.1 inh -100.6
Cc1cc(OCC(=O)NC2CCS(=O)(=O)C2)c2c3c(c(=O)oc2c1)CCC3 (stereo unspecified)	KCNH2 WT inh -250.3
CCn1c(O)c(/C=N/NC(=O)c2ccccc2)c(=O)[nH]c1=S	none
COc1ccc(S(=O)(=O)N(C)C[C@H]2OCCCC[C@@H](C)Oc3ccc(N(C)C)cc3C(=O)N([C@H](C)CO)C[C@@H]2C)cc1	none (no result: gsp antag)
COc1ccc(OC)c(C[C@H](C)N)c1	none (no result: KCNH2 WT inh, Akt phos inh, gsp agonist, gsp antag, KCNH2 3.1 inh)
COc1ccc(CN(CCc2c[nH]c3ccccc23)Cc2ccc(OC)cc2)cc1	KCNH2 3.1 inh -106.2
CC[N+](CC)(CC)CC	gsp antag 35.5µM (no result: gsp agonist)
NS(=O)(=O)c1cc(C(=O)OCC(=O)Nc2ccc3[nH]c(=O)[nH]c3c2)ccc1Cl	none
CC[n+]1c(/C=C/C=C/c2ccc(N(C)C)cc2)sc2ccccc21	gsp antag inconclusive
COC(=O)C1=C(c2ccccc2OCc2ccccc2)C[C@@H]2CC[C@H]1N2C(=O)NCc1ccc(N(C)C)cc1	KCNH2 3.1 inh -115.9
CCN(CC)C(=O)[C@@H]1C=C2c3cccc4[nH]cc(c34)C[C@H]2N(C)C1	none (no result: KCNH2 WT inh, Akt phos inh, gsp agonist, gsp antag, KCNH2 3.1 inh)
CC(C)Cc1[nH]c(=O)c(C#N)c2c1CCC2	none
Cc1cccc(N2CCN(CCc3ccccc3)CC2)c1C	gsp agonist inconclusive, KCNH2 3.1 inh -81.7
CCOC(=O)c1c(NC(=O)c2c(N)n(CCCOC)c3nc4ccccc4nc23)sc2c1CCCC2	KCNH2 3.1 inh -71.4
CC(C)c1ccc(C(O)P(=O)(OCc2ccccc2)c2ccc(N(C)C)cc2)cc1 (stereo unspecified)	gsp antag inconclusive
CC12CCC(=O)CC1CCC1C2CCC2(C)C1CCC2(C)O (stereo unspecified)	none (no result: KCNH2 WT inh, Akt phos inh, gsp agonist, gsp antag, KCNH2 3.1 inh)
Oc1ccc(-[n+]2c(-c3ccccc3)cc(-c3ccccc3)cc2-c2ccccc2)cc1	gsp antag 50.1µM (no result: gsp agonist)
CN1CCc2nc3ccc(F)cc3c(C(N)=O)c2C1	Akt phos inh -99.4%
COc1ccccc1OCCCn1cc(C(C)=O)c2ccccc21	gsp antag inconclusive
Cc1ccc(S(=O)(=O)N2CN3CCN(C3)C2)cc1	KCNH2 WT inh -130.7, KCNH2 3.1 inh -134.3
Cc1ccc(N2CCN(C(=O)c3cn(CC4CCCCC4)nn3)C(C)C2)cc1 (stereo unspecified)	gsp agonist inconclusive, KCNH2 3.1 inh -71.1
CCCCOP(=O)(c1ccc(N(C)C)cc1)C(Nc1ccccc1)c1ccccc1 (stereo unspecified)	gsp antag inconclusive, KCNH2 3.1 inh -95.3
CC12CCC3c4ccc(OC(=O)N(CCCl)CCCl)cc4CCC3C1CCC2O (stereo unspecified)	KCNH2 3.1 inh -89.4
